The values that follow come from ChEMBL document CHEMBL4513216, “Probing the Open Global Health Chemical Diversity Library for Multistage-Active Starting Points for Next-Generation Antimalarials” (ACS Infect Dis, 2020).

About 8,600 (12%) of roughly 69,000 compounds showed an effect of 50% or more. This is one part of a sample in which strong results are shown more often than they occur.

This assay has as its system Plasmodium berghei. In words: Screen against P. berghei liver stage (PbLuc), transformed with Luciferase, at 10uM. The conditions noted are these: tested at 10 uM. The class given is functional, HepG2.
Consider `Oc1nc(-c2cnccn2)nc2c1CCN(Cc1ccccn1)C2`, for which the INHIBITION is on record as 2.71%.

For `O=C(O)c1cc(S(=O)(=O)Nc2cccc3c2OCCO3)ccc1F`, the INHIBITION is 45.7%. Regarding `Cc1ccc(-c2nn(C)c(C(=O)O)c2Br)cc1`, the INHIBITION is listed as 62.8%. Next, `O=C(NCC1CCOCC1)[C@@H]1CC[C@@H]2[C@@H](CCN2Cc2ccncc2)O1`: -54.7%. Next, `Cc1ncc2c(n1)CN(CC(=O)Nc1nnc(C)s1)CC2`: 34.7%. The same measure for `CCn1nc(C)c2nc(C(C)C)nc(NCC(C)C)c21`: 47.4%; for `CSCCC(NC(=O)c1ccc2ccccc2n1)C(=O)NC1CC1` (stereo not given): 43.7%; for `CNC(=O)C(CCSC)NC(=O)c1ccc2ccccc2n1` (stereo not given): 19.1%.

For `COc1cc(CNCc2c(C)nn(C)c2N(C)C)ccn1`, the INHIBITION was determined as 42.6%. For the molecule `O=C(C1CCOC1)N1CCN(CC(F)(F)F)c2ccccc21` (stereo not given), the INHIBITION turned out to be 34.2%. Next, `O=S(=O)(c1c(N2CCCCC2)ccc2nonc12)N1CCCCC1`: 8.41%; `CCN(CCO)Cc1cn(-c2cccc(F)c2)nc1-c1ccc(C)o1`: 25.7%.

For `CCC(CC)C(=O)Nc1ccc2oc(=O)n(CCN(C)C)c2c1`, the INHIBITION is reported as 50.8%.

As for `O=C(Nc1ccccc1)c1cccc(S(=O)(=O)NC[C@@H]2C[C@H](F)CN2)c1`, the INHIBITION stood at 60.2%. The same measure for `CCN(CCCNCc1c(C)nn(C)c1N(C)C)S(C)(=O)=O`: 0.58%.

`CN1CCN(C(=O)c2cn3ccsc3n2)[C@H]2CS(=O)(=O)C[C@H]21`: the INHIBITION is recorded as 38.5%. Next, `CNc1nc2c(s1)C(=O)CN(C(=O)[C@@H](N)Cc1cccc(OC)c1)C2`: 45.6%; `Cn1ccnc1CN1CCCN(C(=O)COCC2CC2)CC1`: 13.3%; `c1coc(-c2nnc(CN3CCCC3Cn3cncn3)o2)c1` (stereo not given): 17.5%. The same measure for `CCc1nc(CN2CCCC(N(C)CCc3cccs3)C2)no1` (stereo not given): 56.6%; for `O=C(COC1CCCC1)N1C[C@@H]2CN(Cc3ccoc3)CCO[C@@H]2C1`: 29.8%; for `COC(=O)C1CCN(C(=O)Cn2ccc(-c3ccsc3)n2)CC1`: -46.4%.

On to `Cc1cc(C)n(Cc2ccc(C(=O)N3CCOCC3(C)C)cc2)n1`, for which the INHIBITION is recorded as 27.9%. Take `OC(CN1CCCCCCC1)c1ccc(OC(F)(F)F)cc1` (stereo not given): the INHIBITION is reported as 19.2%. The same measure for `CCNC(=O)[C@@H]1C[C@@H](NC(=O)c2ccc(C#N)cc2)CN1CCCSC`: -14.3%; for `CC(C)C(NC(=O)Nc1ccc(F)cc1)C(=O)N(C)C` (stereo not given): 18.7%.

In the case of `CC(CNC(=O)Nc1ccc(F)cc1Br)N1CCOCC1` (stereo not given), the INHIBITION was determined as 46.6%. For the molecule `CC(C)N(C)Cc1n[nH]c2c1CCN(C(=O)c1ccc[nH]1)C2`, the INHIBITION was found to be 2.79%. The same measure for `Cc1nc(N2CCN(C)CC2)ncc1C(=O)N1CCCCC1`: 36.6%. Next, `CC(=O)N1CCC2(CN(CC3CCCC3)C2)C1`: 39.5%; `COc1cc(NCc2c(C)noc2C)c(C(=O)N(C)C)cc1OC`: -16.1%. The same measure for `Cc1cc(F)ccc1-c1cc(NCCO)nc2[nH]ccc12`: -13.1%; for `CNc1cccc(C2CCCN(C(C)=O)C2)n1` (stereo not given): -1.58%; for `N#Cc1ccc(NCc2cccc(COC3CCOCC3)c2)nc1`: 7.58%. `COc1ccc(C2(NC(=O)CCn3cncn3)CCCCC2)cc1`: the INHIBITION was 62.6%. Next, `COc1ccc(Br)c(NC(=O)NCc2ncnn2C)c1`: 13.8%; `O=C(c1ccnnc1)N1CCO[C@H]2[C@H](Oc3cccnc3)CC[C@@H]21`: 13.7%. The same measure for `Cc1ccc(Cn2cc(Br)c(NS(C)(=O)=O)n2)cc1`: 19.575%. Next, `O=S(=O)(NCC1COCCO1)c1ccc(C2CCCCC2)cc1` (stereo not given): 74.5%; `Cc1cc2n(n1)CC(CNCCc1cnn(C)c1)CN2` (stereo not given): 54.3%; `Cn1cc(CN2CC(C(=O)Nc3ccccc3)C3(CCOCC3)C2)cn1` (stereo not given): 48.2%.

Consider `Cc1cc(O)n2nc(C3CCN(C(=O)c4ccccn4)CC3)cc2n1`, for which the INHIBITION is listed as 7.55%. On to `Cc1nnc(NCc2cccc(OCC3CCCO3)c2)c(C#N)c1C` (stereo not given), for which the INHIBITION came to 1.74%. `CCc1nc(CN(C(C)=O)C2CCN(CCc3ccccn3)C2)no1` (stereo not given): the INHIBITION worked out at 29.7%. Consider `OC(CN1CCN(Cc2nnc(C3CC3)o2)CC1)c1ccccc1` (stereo not given), for which the INHIBITION was found to be -7.06%. Next, `O=S(=O)(CCC1CCCO1)NCc1ncc(-c2ccccc2)o1` (stereo not given): 20%; `CN(C)CCn1c(=O)oc2ccc(NC(=O)c3cc(Cl)c[nH]3)cc21`: -31.6%. Consider `Cc1ccc(-c2nc(CSCCC(=O)NC(N)=O)co2)c(C)c1`, for which the INHIBITION was found to be 87.4%.

On to `O=C(CCc1nc(C2CC2)no1)c1ccc2c(c1)OCCO2`, for which the INHIBITION was -5.22%. For the molecule `CCc1nc(C2CCCN2Cc2nccn2CC(F)(F)F)no1` (stereo not given), the INHIBITION is listed as 28.8%. The same measure for `CCn1nc(C)c(CNC(=O)NCC(C)(O)c2ccccc2)c1C` (stereo not given): -6.12%. For the molecule `Cc1n[nH]c(C(=O)NCc2ccnc(OCC(F)(F)F)c2)c1Br`, the INHIBITION is reported as 81.5%. The same measure for `Cn1ncc2c1C(COCC1CC1)CN(Cc1ccncc1)C2` (stereo not given): 22.2%; for `CCc1cnc2c(c1NCc1ccc(OC)cc1)c(=O)n(C)c(=O)n2C`: 67.6%. The same measure for `c1cnc(N2CCO[C@H]3CN(Cc4ccsc4)C[C@H]32)nc1`: 42.7%; for `CC(C)N(C)Cc1cn2c(n1)CN(C(=O)Cc1ccsc1)CC2`: -9.86%. For the molecule `Cn1nnc2c1C(COCC1CC1)CN(Cc1ccoc1)C2` (stereo not given), the INHIBITION came to 42.3%.

For the molecule `CC(C(=O)N1CCCN(Cc2cnn(C(C)C)c2)CC1)n1ccnc1` (stereo not given), the INHIBITION is given as 48.1%. Next, `c1cnc(N2CCO[C@H]3CN(Cc4c[nH]cn4)C[C@H]32)cn1`: 37.8%; `N#Cc1c(Cl)nsc1NCc1ccnc(OCC(F)(F)F)c1`: 81.7%; `c1ccc(N2CCN(Cc3cnc(C4CCCCO4)nc3)CC2)nc1` (stereo not given): 51.7%. Next, `Cc1cc(CN2C[C@@H]3CN(C(=O)c4ccco4)CCO[C@@H]3C2)no1`: 12%; `COc1ncnc2c1CCN(Cc1nccs1)CC2`: -20.1%. Next, `CN1CCO[C@@H]2CN(S(=O)(=O)c3cccs3)CC[C@@H]2C1`: 28.5%; `O=C(NCC1Cn2nnc(-c3ccsc3)c2CO1)N1CCCC1` (stereo not given): 2.26%.
